Laboratory results as given in PubChem BioAssay AID2153 (The Scripps Research Institute Molecular Screening Center, 2009).
Screen size: about 2,400 compounds; about 2,000 (83%) were called active. The set was probably picked from earlier hits. Not all results are given here. Unmarked numbers belong to inactive results.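 How the source made its calls: active means inhibition above the solvent-only control well mean plus 3 SD, limit set per screening run (cut at about 23% in these data); inactive means the rest.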

Target: Guanyl-specific ribonuclease T1 (Aspergillus oryzae (strain ATCC 42149 / RIB 40)) (UniProt P00651)
Sequence (P00651 whole entry, looked up): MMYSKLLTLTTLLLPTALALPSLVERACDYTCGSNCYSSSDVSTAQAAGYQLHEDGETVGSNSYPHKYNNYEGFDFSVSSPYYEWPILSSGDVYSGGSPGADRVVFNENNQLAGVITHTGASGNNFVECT
Assay: RNase T1 inhibitors, counter-screen for TPT1 inhibitor project, biochemical, fluorescence polarization (AID 2153);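 further: plate controls were DMSO wells with enzyme for no effect and wells without RNase T1 for full effect; inhibitors block cleavage so intact labeled substrate keeps polarization high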
Conditions: RNase T1 cleavage, 1536-well, at 5 µM, active compounds read high

Row | Structure (SMILES) | inhibition
1 | O=C(CN1C(=O)c2ccccc2C1=O)NCc1ccc(C(=O)O)cc1 | 15.9%
2 | COc1ccc(C2=NN(C(=O)c3ccccc3C(=O)O)C(c3ccccc3O)C2)cc1 (centres undefined) | 37.9% (active)
3 | Cc1c(CC(=O)N2CCN(C(=O)C3COc4ccccc4O3)CC2)c(=O)oc2c(O)c(O)ccc12 (centres undefined) | 8.71%
4 | O=[N+]([O-])c1ccc(N/N=C/c2ccccc2)cc1 | 52.2% (active)
5 | Cc1ccc2cc(/C=N/Nc3ccc(C(=O)O)cc3)c(Cl)nc2c1 | 46.9% (active)
6 | CCC(c1nnnn1Cc1ccco1)N(Cc1cc2cc(OC)ccc2[nH]c1=O)C1CCCCC1 (centres undefined) | 17.9%
7 | CCOc1ccc(-n2c(O)c(/C=N/c3ccnn3Cc3ccncc3)c3ccccc3c2=O)cc1 | 92% (active)
8 | CCOC(=O)C1=C(C)Nc2sc(C(=O)c3ccc(Br)cc3)c(N)c2C1c1ccc(C(=O)OC)cc1 (centres undefined) | 37.3% (active)
9 | Cc1ccc(CC2S/C(=C(/C#N)C(=O)N3CCOCC3)N(c3ccccc3)C2=O)cc1 (centres undefined) | 14.3%
10 | Cc1ccc2[nH]c(=O)c(CN3CCCCC3)c(-c3ccccc3)c2c1 | 3.06%
11 | CN1/C(=C\C=C2\N=C(c3ccc(F)cc3)OC2=O)C(C)(C)c2ccccc21 | 140% (active)
12 | CCOc1cc(/C=C(\C#N)c2nc(-c3cccs3)c(NC(C)=O)s2)ccc1O | 95.6% (active)
13 | CCOC(=O)/C(C#N)=C/c1ccc(N2CCCCC2)cc1 | 129% (active)
14 | COc1cc(/C=C(\C#N)c2nc3ccccc3[nH]2)ccc1O | 112% (active)
15 | CC(=O)n1c(C=Nc2ccccc2)c(O)c2ccccc21 | 84.6% (active)
16 | Cn1cccc1/C=C1\SC(=S)N(NC(=O)c2ccc(Cl)cc2)C1=O | 113% (active)
17 | CN=c1scc(-c2cc(OC)ccc2OC)n1/N=C/c1c(C)[nH]c2ccccc12 | 32.1% (active)
18 | Nc1nonc1-n1nnc(C(=O)N/N=C/c2cc(Br)ccc2O)c1CSC1=NCCS1 | 41.6% (active)
19 | Cc1ccc(-n2c(C)cc(/C=N/Nc3ccc([N+](=O)[O-])cn3)c2C)c(C)c1 | 76.1% (active)
20 | NNC(=O)c1oc2nc(-c3ccccc3)cc(-c3ccco3)c2c1N | 43.8% (active)
21 | Cc1ccc(N=C2NC(=O)/C(=C/C=C/c3ccco3)S2)cc1C | 30.5% (active)
22 | Cc1ccc(C)c2[nH]c(=O)c(CCNC(=O)CC(C)C)cc12 | 6.2%
23 | O=C1Nc2cc(C(=O)N3CCN(c4ccc(F)cc4)CC3)ccc2NC1CSCc1cccc(F)c1 (centres undefined) | 116% (active)
24 | CCN1/C(=C\c2ccc3ccccc3[n+]2CC)Sc2cc(C)ccc21 | 88.3% (active)
25 | COc1cc(/C=C(\C#N)c2nc3c(s2)CC(C)CC3)ccc1O (centres undefined) | 125% (active)

Row | Structure (SMILES) | inhibition
26 | CN1/C(=c2/s/c(=C3/C(=O)N(c4ccccc4)NC3=Nc3ccccc3)n(C)c2=O)C(C)(C)c2ccccc21 | 92.8% (active)
27 | Cc1cc(C)c(/C=C2\C(=O)Nc3ccccc32)[nH]1 | 118% (active)
28 | CCOC(=O)c1c(NC(=S)Nc2ccccc2)sc2c1CCN(C)C2 | 54% (active)
29 | CCN(CC)c1ccc(/C=N/Nc2nc(C)cc(C)n2)c(O)c1 | 44.9% (active)
30 | N#C/C(=C/c1ccc(N2CCCCC2)o1)C(=O)NCCc1c[nH]c2ccccc12 | 170% (active)
31 | Cc1ccc(-c2nn(-c3ccccc3)cc2/C=C2\SC(=S)N(CCCCCC(=O)O)C2=O)o1 | 73.6% (active)
32 | Cc1nc2ccccc2nc(=O)c1NNc1ccc([N+](=O)[O-])cc1 | 47.2% (active)
33 | O=C(C[n+]1cc(Br)cc2ccccc21)c1ccc(F)cc1 | 54.2% (active)
34 | CCN(CC)c1ccc2cc(C(N)=O)/c(=N\NC(=O)c3ccncc3)oc2c1 | 135% (active)
35 | CC(=O)c1cc(NC(=O)c2ccccc2)c(=O)oc1/C=C/N(C)C | 123% (active)
36 | O=C(O)C(c1ccccc1)N1C(=O)/C(=C\c2ccc(-c3cccc(Cl)c3)o2)SC1=S (centres undefined) | 146% (active)
37 | CSC1=N/C(=C\C=C\c2cccs2)C(=O)S1 | 64.5% (active)
38 | Cn1c2ccccc2c2cc(/C=C(\NC(=O)c3ccccc3)C(=O)NCC(=O)O)ccc21 | 92.9% (active)
39 | CC(C)(C)c1ccc(/C=C2\Oc3c(ccc(O)c3CN3CCN(CCO)CC3)C2=O)cc1 | 45.6% (active)
40 | CN(c1ccccc1)c1ccc(/C=c2\s/c(=C(/C#N)C(=O)C(C)(C)C)n(Cc3ccco3)c2=O)cc1 | 125% (active)
41 | Fc1ccc2nc(Nc3nc4c(s3)CCCC4)sc2c1 | 37.5% (active)
42 | COc1cc(N2CCCC2)c(OC)cc1/C=C(/C#N)c1cccc(Br)c1 | 91.3% (active)
43 | N#C/C(=C(/O)COC(=O)COc1ccc(Cl)cc1)c1nc2ccccc2[nH]1 | 50.6% (active)
44 | CCOc1ccc2nc(/N=C/c3nc(-c4ccccc4)oc3O)sc2c1 | 65.4% (active)
45 | CN1C(=O)/C(=C\c2ccc(-c3ccccc3)o2)SC1=S | 96.2% (active)
46 | Cc1cccn2c(=O)c(/C=C3\SC(=S)N(CC(C)C)C3=O)c(NCCCOC(C)C)nc12 | 131% (active)
47 | CN(C)CCCn1c(N)c(C#N)c2nc(C#N)c(C#N)nc21 | 58.9% (active)
48 | CCOC(=O)/C(C#N)=C/c1ccc(N2CCN(Cc3ccccc3)CC2)cc1 | 92.8% (active)
49 | CN1C(=O)/C(=C/C=C2\SCCN2C)OC1=S | 165% (active)
50 | CCC(=C/c1sc2ccc3ccccc3c2[n+]1C)/C=C1\Sc2ccc3ccccc3c2N1C | 104% (active)

Row | Structure (SMILES) | inhibition
51 | COc1ccc(Cc2nc(-c3ccccn3)no2)cc1OC | 13.1%
52 | COc1cc2c(cc1O)[C@H](Cc1ccc(Oc3cc(C[C@@H]4NCCc5cc(OC)c(O)cc54)ccc3O)cc1)NCC2 | 44.2% (active)
53 | N#CC1=C(N)Oc2c(sc3ccccc23)C1c1ccco1 (centres undefined) | 76.9% (active)
54 | Cc1ccc(Nc2nc(Cl)c(C=O)s2)cc1 | 77.2% (active)
55 | C[n+]1ccc(/C=C/c2c[nH]c3ccccc23)cc1 | 63.7% (active)
56 | Cc1cc(O)c(C(=O)/C=C/c2c(F)c(F)c(F)c(F)c2F)c(=O)o1 | 81.2% (active)
57 | O=C(/C=C/c1ccc(N2CCOCC2)cc1)c1ccccc1 | 91.3% (active)
58 | COc1ccccc1/C=N/Nc1nc(C)c(C(C)=O)s1 | 39.1% (active)
59 | O=C(N/N=C/c1sc(N2CCCCC2)nc1-c1cccs1)c1cccnc1 | 51.2% (active)
60 | Cc1sc2nc(COC(=O)C(NC(=O)c3ccc(Cl)cc3Cl)C(C)C)[nH]c(=O)c2c1C (centres undefined) | 66.8% (active)
61 | Cc1c(C(=O)OC(C)C)sc(NC(=O)c2cccnc2)c1C#N | 38.8% (active)
62 | CC(C)c1ccc(Nc2nnc(SCC(=O)c3nnc(-c4ccccc4)o3)s2)cc1 | 29.1% (active)
63 | Cc1cccc(COc2ccccc2/C=N/Nc2ccc([N+](=O)[O-])cc2)c1 | 98.6% (active)
64 | COc1cc(/C=C2/SC(=S)N(Cc3ccccc3)C2=O)cc(OC)c1O | 108% (active)
65 | CCOc1ccc(/C=C2\SC(=S)N(NC(=O)c3ccncc3)C2=O)cc1OC | 65.5% (active)
66 | CCN(CC)C(=O)CSC(Nc1cccc(F)c1)=C(C#N)C#N | 61.1% (active)
67 | CC1=CC2=NC(=O)/C(=C/c3coc4ccccc4c3=O)C(=N)N2O1 | 45.6% (active)
68 | Cc1c(-c2ccccc2)cn2c1-c1ccc(C)n1CC2 | 47.3% (active)
69 | O=C(NNc1c2ccccc2nc2ccccc12)c1cc2ccccc2cc1O | 46.8% (active)
70 | CS(=O)(=O)c1ccc2c(c1)SC1=NC(=O)/C(=C/c3ccco3)C(=N)N12 | 60.6% (active)
71 | CN(C)c1ccc(/C=C2\NC(=S)N(Cc3ccccc3)C2=O)cc1 | 144% (active)
72 | CC1CCN(C(=O)c2ccc3c(c2)NC(=O)CN3)CC1 | 52.2% (active)
73 | Cc1cc(/C=N/Nc2ccc([N+](=O)[O-])cn2)c(C)n1-c1cccc(C(=O)O)c1 | 62.8% (active)
74 | Cc1cc(/C=C2/SC(=O)N(CC(=O)N3CCCC3)C2=O)ccc1N1CCOCC1 | 78.1% (active)
